Experimental findings from PubChem BioAssay (Tox21) are described below.

Records with an inconclusive call do not appear. Calls of active or inactive are those of the source. Unless noted, calls come from the whole dose curve; as a rule, active = well fitted curve in the direction sought with a large enough effect in the repeat runs; inconclusive = weak or mixed curves; inactive = no such curve, though single readings can be large; an effect the other way counts as inactive or inconclusive.

Experiment [1] can be described thus: qHTS assay to identify small molecule antagonists of the glucocorticoid receptor (GR) signaling pathway - cell viability counter screen (AID 720693). Note: nearly all actives have a fitted effect of over 55% in size. Note: potency is the fitted concentration of half-maximal effect.
A short description of experiment [2]: qHTS assay for identifying genotoxic compounds that show differential cytotoxicity against isogenic chicken DT40 cell lines with known DNA damage response pathways - wild type cell line (AID 743012). Note: nearly all actives have a fitted effect of over 60% in size. Note: potency is the fitted concentration of half-maximal effect. The method, boiled down:
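First, wild type DT40 cells were plated at 300 per well and equilibrated about 0.5 h at 37 C/5% CO2. Next, compounds in DMSO were added and exposure lasted 40 h. Finally, CellTiter-Glo was added for 30 min at room temperature and luminescence recorded.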
(In qHTS, concentration-response curves come from the screen itself.)

Experiment [3] can be described thus: qHTS assay for identifying genotoxic compounds that show differential cytotoxicity against isogenic chicken DT40 cell lines with known DNA damage response pathways - Rev3 mutant cell line (AID 743014). Note: nearly all actives have a fitted effect of over 55% in size. Note: potency is the fitted concentration of half-maximal effect.
Experiment [4] is described as follows: qHTS assay for identifying genotoxic compounds that show differential cytotoxicity against isogenic chicken DT40 cell lines with known DNA damage response pathways - Rad54/Ku70 mutant cell line (AID 743015). Note: nearly all actives have a fitted effect of over 60% in size. Note: potency is the fitted concentration of half-maximal effect.
Experiment [5] in a line: qHTS assay to identify small molecule antagonists of the androgen receptor (AR) signaling pathway - cell viability counter screen (AID 743033; note: nearly all actives have a fitted effect of over 45% in size; note: potency is the fitted concentration of half-maximal effect).
The nature of experiment [6]: qHTS assay to identify small molecule antagonists of the androgen receptor (AR) signaling pathway using the MDA cell line - cell viability counter screen (AID 743041; note: nearly all actives have a fitted effect of over 45% in size; note: potency is the fitted concentration of half-maximal effect). The gist of the method:
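MDA-kb2 AR-luc cells (MMTV-luciferase, AR/GR responsive) treated with compounds plus R1881 agonist for 16 h at 37C. CellTiter-Fluor added at 15.5 h; fluorescence read after 30 min in the same wells.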

The nature of experiment [7]: qHTS assay to identify small molecule antagonists of the thyroid receptor (TR) signaling pathway - cell viability counter screen (AID 743064). Note: nearly all actives have a fitted effect of over 50% in size. The gist of the method: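 In-well cytotoxicity read by CellTiter-Fluor (30 min, 37 C) following 23.5 h exposure of GH3 cells bearing a TRE-luciferase sensor. Compounds were added alongside 1 nM (final) T3 to drive TR transactivation.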

A short description of experiment [8]: qHTS assay to identify small molecule antagonists of the thyroid receptor (TR) signaling pathway (AID 743065). Note: nearly all actives have a fitted effect of over 55% in size. Note: potency is the fitted concentration of half-maximal effect. The method, boiled down:
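GH3.TRE-Luc rat pituitary cells (two TREs driving luciferase) were dosed with compound, then stimulated with 1 nM T3 (final) for 23.5 h at 37 C. ONE-Glo luminescence was the read-out, with CellTiter-Fluor fluorescence as the cytotoxicity counter-screen.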

Experiment [9] concerns thyroid hormone receptor (rat, GH3 cells). Kind of experiment: qHTS assay to identify small molecule agonists of the thyroid receptor (TR) signaling pathway (AID 743066; calls by dose curve).
Experiment [10] has as its target Estrogen receptor (Homo sapiens) (UniProt P03372). The experiment in a line: qHTS assay to identify small molecule antagonists of the estrogen receptor alpha (ER-alpha) signaling pathway (AID 743069; active = well fitted curve in the direction sought with a large enough effect in the signal ratio in the repeat runs, not every such curve was filed as active; the % refers to the signal ratio). The gist of the method:
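HEK293 ER-alpha-UAS-bla GripTite cells, held overnight in 2% charcoal-stripped FBS, 5,000 cells/well, preincubated 4 h, then compound plus 17beta-estradiol for 18 h at 37C. Beta-lactamase read by LiveBLAzer B/G FRET substrate, 2 h at room temperature.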

Experiment [11] in a line: qHTS assay to identify small molecule antagonists of the estrogen receptor alpha (ER-alpha) signaling pathway - cell viability counter screen (AID 743074; calls by dose curve;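 note: HEK293 cells carrying ER-alpha-UAS-bla reporter stimulated with 17beta-estradiol; nearly all actives have a fitted effect of over 45% in size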).
Experiment [12] deals with Estrogen receptor (Homo sapiens) (UniProt P03372). The experiment in a line: qHTS assay to identify small molecule agonists of the estrogen receptor alpha (ER-alpha) signaling pathway (AID 743075; calls by dose curve).
Chain of Estrogen receptor (Homo sapiens) (P03372 whole entry, looked up): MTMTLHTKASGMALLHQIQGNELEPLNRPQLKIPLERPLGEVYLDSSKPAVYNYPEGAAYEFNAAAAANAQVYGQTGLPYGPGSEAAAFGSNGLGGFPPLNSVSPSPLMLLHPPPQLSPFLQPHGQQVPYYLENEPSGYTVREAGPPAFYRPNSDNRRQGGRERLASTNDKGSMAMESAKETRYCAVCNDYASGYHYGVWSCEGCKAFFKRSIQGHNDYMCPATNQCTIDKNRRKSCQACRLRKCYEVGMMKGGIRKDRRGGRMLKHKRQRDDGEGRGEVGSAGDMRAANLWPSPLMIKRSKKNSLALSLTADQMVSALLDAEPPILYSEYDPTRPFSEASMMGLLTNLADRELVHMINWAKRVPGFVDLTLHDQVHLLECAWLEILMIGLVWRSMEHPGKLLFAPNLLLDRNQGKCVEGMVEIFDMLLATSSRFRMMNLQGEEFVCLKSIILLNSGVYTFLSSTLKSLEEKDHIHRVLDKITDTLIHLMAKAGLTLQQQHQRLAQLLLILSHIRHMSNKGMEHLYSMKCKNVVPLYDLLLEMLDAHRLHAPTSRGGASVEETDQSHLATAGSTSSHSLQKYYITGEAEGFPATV
The target is the same in experiment [13]. The experiment in a line: qHTS assay to identify small molecule agonists of the estrogen receptor alpha (ER-alpha) signaling pathway using the BG1 cell line (AID 743079). Note: nearly all actives have a fitted effect of over 20% in size.
A short description of experiment [14]: qHTS assay to identify small molecule antagonists of the estrogen receptor alpha (ER-alpha) signaling pathway using the BG1 cell line (AID 743080; calls by dose curve;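 note: BG1 cells stimulated with 17beta-estradiol alongside compound; series mostly up to about 70 µM; nearly all actives have a fitted effect of over 25% in size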). The gist of the method:
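BG1-Luc-4E2 cells (endogenous full-length ER-alpha, 4xERE luciferase) hormone-starved 5 days in charcoal-stripped FBS, plated 4,000/well for 24 h, then compound plus 17beta-estradiol for 21.5 h at 37 C; ONE-Glo luminescence read.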

The nature of experiment [15]: qHTS assay to identify small molecule antagonists of the estrogen receptor alpha (ER-alpha) signaling pathway using the BG1 cell line - cell viability counter screen (AID 743081).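 Note: compound given together with 17beta-estradiol as the ER stimulus; series mostly up to about 70 µM; nearly all actives have a fitted effect of over 45% in size.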
For another experiment, the target named is Aromatase (Homo sapiens) (UniProt P11511). The experiment in a line: qHTS assay to identify aromatase inhibitors (AID 743083). Note: nearly all actives have a fitted effect of over 55% in size. Note: potency is the fitted concentration of half-maximal effect.
Chain of Aromatase (Homo sapiens) (P11511 whole entry, looked up): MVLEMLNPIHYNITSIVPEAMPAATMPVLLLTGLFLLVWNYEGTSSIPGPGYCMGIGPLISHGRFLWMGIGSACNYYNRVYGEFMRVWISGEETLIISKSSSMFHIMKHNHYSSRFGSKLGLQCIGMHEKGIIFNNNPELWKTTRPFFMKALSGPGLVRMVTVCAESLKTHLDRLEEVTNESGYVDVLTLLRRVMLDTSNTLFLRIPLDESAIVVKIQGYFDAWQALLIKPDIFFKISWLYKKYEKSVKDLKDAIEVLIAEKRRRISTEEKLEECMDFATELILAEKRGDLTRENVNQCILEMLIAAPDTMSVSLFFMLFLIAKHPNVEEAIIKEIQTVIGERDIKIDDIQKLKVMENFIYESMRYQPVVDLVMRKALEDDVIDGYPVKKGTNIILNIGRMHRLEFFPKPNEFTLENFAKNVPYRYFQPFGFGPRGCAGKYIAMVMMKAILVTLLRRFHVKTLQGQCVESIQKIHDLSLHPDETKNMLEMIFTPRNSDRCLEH
Experiment [16] deals with Androgen receptor (Homo sapiens) (UniProt P10275). Kind of experiment: qHTS assay to identify small molecule antagonists of the androgen receptor (AR) signaling pathway (AID 743035; active = well fitted inhibition curve with a large enough effect in the signal ratio in the repeat runs, not every such curve was filed as active; the % refers to the signal ratio). The gist of the method: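 Beta-lactamase FRET read (2 h RT incubation with LiveBLAzer B/G) following 16 h of compound plus R1881 treatment of AR-UAS-bla HEK293 cells, which had been pre-incubated 4 h at 37C.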
Chain of Androgen receptor (Homo sapiens) (P10275 whole entry, looked up): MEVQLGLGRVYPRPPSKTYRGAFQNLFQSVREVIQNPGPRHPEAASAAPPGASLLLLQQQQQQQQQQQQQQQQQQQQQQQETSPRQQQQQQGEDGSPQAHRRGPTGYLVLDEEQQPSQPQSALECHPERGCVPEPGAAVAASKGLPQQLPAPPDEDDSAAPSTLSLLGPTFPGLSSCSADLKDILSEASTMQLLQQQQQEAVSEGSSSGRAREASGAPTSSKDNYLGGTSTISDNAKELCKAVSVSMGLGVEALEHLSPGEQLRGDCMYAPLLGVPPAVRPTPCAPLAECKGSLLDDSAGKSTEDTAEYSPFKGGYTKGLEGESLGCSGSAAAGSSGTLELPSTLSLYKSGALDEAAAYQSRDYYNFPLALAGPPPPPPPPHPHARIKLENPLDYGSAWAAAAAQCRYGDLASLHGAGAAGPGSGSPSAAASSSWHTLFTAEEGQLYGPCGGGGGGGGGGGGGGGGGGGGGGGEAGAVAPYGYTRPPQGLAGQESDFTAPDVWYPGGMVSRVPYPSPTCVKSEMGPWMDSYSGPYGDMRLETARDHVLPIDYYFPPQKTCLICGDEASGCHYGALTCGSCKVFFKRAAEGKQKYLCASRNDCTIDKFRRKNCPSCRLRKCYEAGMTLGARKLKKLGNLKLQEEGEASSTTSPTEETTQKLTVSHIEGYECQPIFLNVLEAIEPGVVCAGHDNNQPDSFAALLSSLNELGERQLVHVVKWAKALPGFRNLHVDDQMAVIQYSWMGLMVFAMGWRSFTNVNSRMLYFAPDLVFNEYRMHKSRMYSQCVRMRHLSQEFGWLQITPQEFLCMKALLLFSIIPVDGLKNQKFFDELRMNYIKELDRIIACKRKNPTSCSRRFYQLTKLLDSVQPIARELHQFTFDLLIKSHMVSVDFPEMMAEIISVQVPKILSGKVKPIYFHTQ

Experiment [17] has the same target. Kind of experiment: qHTS assay to identify small molecule agonists of the androgen receptor (AR) signaling pathway (AID 743036; active = well fitted activation curve with a large enough effect in the signal ratio in the repeat runs, with a control signal flat, not every such curve was filed as active; the % refers to the signal ratio). The gist of the method: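 Activation was read as beta-lactamase FRET signal from LiveBLAzer B/G substrate, added for 2 h at room temperature. Before that, GeneBLAzer AR-UAS-bla GripTite (HEK293) cells had 16 h compound exposure at 37C.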

Experiment [18] has the same target. The experiment in a line: qHTS assay to identify small molecule agonists of the androgen receptor (AR) signaling pathway using the MDA cell line (AID 743040; note: nearly all actives have a fitted effect of over 20% in size). The gist of the method: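 MDA-kb2 breast carcinoma cells carrying MMTV-luciferase (responsive to AR and GR), plated 5 h then treated 16 h with compounds at 37C, 0% CO2. Read-out was ONE-Glo luminescence after 30 min at room temperature.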

For experiment [19] the target is unchanged. The experiment in a line: qHTS assay to identify small molecule antagonists of the androgen receptor (AR) signaling pathway using the MDA cell line (AID 743042; note: nearly all actives have a fitted effect of over 55% in size; note: potency is the fitted concentration of half-maximal effect). The method, boiled down: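 MDA-kb2 breast carcinoma cells carrying MMTV-luciferase (AR/GR responsive) were co-treated with compounds and the agonist R1881 for 16 h at 37C. Inhibition read as ONE-Glo luminescence; CellTiter-Fluor fluorescence measured in parallel for cytotoxicity.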

Take `O=C(O)CCCC/C=C(\c1ccccc1)c1cccnc1`: the Potency result in experiment [1], in experiment [2], in experiment [3], in experiment [4], in [5] and in experiment [6] was “inactive” each time. Also, the Potency entry in [7], in experiment [8], in [9], in [10], in [11] and in experiment [12] was “inactive” throughout. For the same compound, the Potency entry (in [13]; in experiment [14]; in experiment [15]; in the experiment with Aromatase (Homo sapiens)) was “inactive” each time.
On to `CN[C@@H]1[C@@H](O[C@H]2O[C@H](CO)[C@@H](N)[C@H](O)[C@H]2O)O[C@H]2C[C@@H](N)[C@@H](O[C@H]3[C@H](O)[C@@H](O)[C@H](N)C[C@@H]3N)O[C@@H]2[C@@H]1O`, for which the Potency result in experiment [1], in experiment [2], in experiment [3], in experiment [4], in experiment [5] and in experiment [16] was “inactive” in each case. In addition, the Potency result in [17], in experiment [18], in [6], in [19], in experiment [7] and in [8] was “inactive” each time. The Potency entry in [9], in experiment [10], in [11], in experiment [12], in experiment [13] and in experiment [14] was “inactive” each time. In addition, the Potency entry (in experiment [15]; with Aromatase (Homo sapiens)) was “inactive” each time.
For the compound `O=C(O)COc1ccccc1/C=N/NC(=O)c1ccncc1`, the Potency entry in [1], in experiment [2], in experiment [3], in [4], in [5] and in [17] was “inactive” each time. Further, the Potency entry in experiment [18], in experiment [6], in experiment [19], in [7], in experiment [8] and in [9] was “inactive” throughout. The Potency entry in experiment [10], in experiment [11], in [12], in experiment [13], in experiment [14] and in experiment [15] was “inactive” throughout. In addition, in the experiment with Aromatase (Homo sapiens), the Potency entry was “inactive”.
As to `O=C(O)[C@@H]1C[C@H](CP(=O)(O)O)CCN1`, the Potency entry in experiment [1], in experiment [2], in experiment [3], in [4], in [5] and in experiment [17] was “inactive” throughout. The Potency entry in experiment [18], in [6], in experiment [19], in [10], in experiment [11] and in experiment [12] was “inactive” throughout. Moreover, the Potency entry (in experiment [13]; in experiment [14]; in experiment [15]; with Aromatase (Homo sapiens)) was “inactive” in each case.
With `N#Cc1nc(Cl)c(Cl)c(Cl)c1Cl`, the Potency was 19500 nM (active) in experiment [1]; 1540 nM (active) in experiment [2]; 1720 nM (active) in experiment [3]; 1540 nM (active) in [4]; 9770 nM (active) in [5]; 30600 nM (active) in [6]. Besides, the Potency in experiment [19] is 6860 nM (active); in [8], 1720 nM (active); with Aromatase (Homo sapiens) it was 4860 nM (active). The Potency result in experiment [18] and in experiment [15] was “inactive” throughout.
As for `CCOC(=O)[C@H](CCc1ccccc1)N[C@@H](C)C(=O)N1[C@H](C(=O)O)C[C@H]2CCCC[C@@H]21`, the Potency result in experiment [1], in experiment [2], in experiment [3], in [4], in [5] and in [17] was “inactive” in each case. Moreover, the Potency result in experiment [18], in [6], in experiment [19], in [7], in experiment [8] and in experiment [9] was “inactive” throughout. Moreover, the Potency result (in [11]; in [15]; with Aromatase (Homo sapiens)) was “inactive” in each case.
With `O=C(O)Cc1nn(Cc2ccc(Br)cc2F)c(=O)c2ccccc12`, the Potency result in experiment [1], in experiment [2], in experiment [3], in experiment [4], in experiment [5] and in experiment [17] was “inactive” each time. Also, the Potency entry in [18], in experiment [6], in experiment [19], in [7], in experiment [8] and in [9] was “inactive” throughout. Besides, the Potency entry in experiment [10], in [11], in [12], in [13], in experiment [14] and in experiment [15] was “inactive” in each case. In the experiment with Aromatase (Homo sapiens), the Potency entry is “inactive”.
Consider `Cc1cnc(C(=O)O)c[n+]1[O-]`, for which the Potency result in [1], in [2], in [3], in experiment [4], in experiment [5] and in experiment [6] was “inactive” in each case. Further, the Potency entry in experiment [7], in experiment [8], in experiment [9], in experiment [10], in [11] and in [12] was “inactive” in each case. The Potency result (in experiment [13]; in experiment [14]; in experiment [15]; with Aromatase (Homo sapiens)) was “inactive” each time.
Turning to `O=C(O)C[C@H](O)C[C@H](O)/C=C/c1c(C2CC2)nc2ccccc2c1-c1ccc(F)cc1`, the Potency result in experiment [1], in experiment [5], in experiment [17], in experiment [18], in experiment [6] and in [19] was “inactive” in each case. For the same compound, the Potency entry in experiment [9], in experiment [11], in [13] and in [15] was “inactive” in each case. The Potency in experiment [2] was 531 nM (active); in [3], 94.4 nM (active); in experiment [4], 1680 nM (active).
With `C=CCN1C(=O)C(CC(C)C)NC1=S` (stereo unspecified), the Potency entry in experiment [1], in [2], in experiment [3], in experiment [4], in experiment [5] and in [6] was “inactive” throughout. The Potency result in experiment [7], in experiment [8], in experiment [9], in [10], in experiment [11] and in experiment [12] was “inactive” throughout. Besides, the Potency result (in [13]; in experiment [14]; in [15]; in the experiment with Aromatase (Homo sapiens)) was “inactive” throughout.
`CN(C)CCc1c[nH]c2ccc(Cn3cncn3)cc12`: the Potency result in [1], in experiment [2], in experiment [3], in [4], in experiment [5] and in [16] was “inactive” each time. Moreover, the Potency result in experiment [17], in experiment [18], in experiment [6], in experiment [19], in experiment [7] and in experiment [8] was “inactive” in each case. Also, the Potency entry (in [9]; in experiment [11]; in experiment [15]; in the experiment with Aromatase (Homo sapiens)) was “inactive” in each case.
Consider `C[N+](C)(C)CCOP(=O)(O)OP(=O)([O-])OC[C@H]1O[C@@H](n2ccc(N)nc2=O)[C@H](O)[C@@H]1O`, for which the Potency entry in [1], in experiment [2], in experiment [3], in [4], in experiment [5] and in experiment [16] was “inactive” each time. The Potency result in experiment [17], in [6], in [19], in experiment [7], in experiment [8] and in experiment [9] was “inactive” in each case. Also, the Potency result in experiment [10], in [11], in [12], in [13], in experiment [14] and in experiment [15] was “inactive” throughout. For the same compound, the Potency result in the experiment with Aromatase (Homo sapiens) was “inactive”.
